This note sets out measurements from PubChem BioAssay (NCI).

The panel holds about 79,000 compounds, 15% with a hit somewhere; the sample as a whole holds those more often. A number with no mark means an inactive call. Active and inactive are the calls of the source. No stated cut-off is given here; in the data, active means growth inhibition above about 70%; inactive means the rest.

Test [1] can be described thus: NCI Yeast Anticancer Drug Screen. Data for the rad50 strain (AID 155).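 Further: 0% = growth of vehicle-only cultures of the same strain.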 Particulars: S. cerevisiae rad50 strain growth inhibition; at 50.0 µM; hits give high values. In outline:
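Cells are treated with compound, grown, and their growth is then scored against vehicle-only cultures of the same repair-deficient yeast strain.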

Test [2] in a line: NCI Yeast Anticancer Drug Screen. Data for the mec2-1 strain (AID 157). Particulars: S. cerevisiae mec2-1 strain, at 50.0 µM, hits give high values. In outline:
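Vehicle-treated cultures served as reference for growth inhibition of compound-exposed mec2-1 yeast.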

Test [3] is described as follows: NCI Yeast Anticancer Drug Screen. Data for the sgs1 mgt1 strain (AID 161).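 Further: 0% = growth of cultures given vehicle only.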 Particulars: S. cerevisiae sgs1 mgt1 strain, at 50.0 µM, hits give high values. In outline: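 Read-out: growth inhibition vs vehicle controls. Cells: mutant yeast strain deficient in DNA damage repair.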
Test [4] is described as follows: NCI Yeast Anticancer Drug Screen. Data for the cln2 rad14 strain (AID 165).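 Further: 0% = growth equal to vehicle treated cultures.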 Particulars: S. cerevisiae cln2 rad14 strain, at 50.0 µM, hits give high values. In outline:
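Each compound was tested on cln2 rad14 yeast. Inhibition of growth was calculated against vehicle-exposed controls.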

Test [5] in a line: NCI Yeast Anticancer Drug Screen. Data for the bub3 strain (AID 167). The note with it: S. cerevisiae bub3 mutant strain, at 50.0 µM, hits give high values. In outline: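 Part of a panel of yeast mutants defective in DNA damage repair or cell cycle regulation. Each strain is grown with compound, and inhibition is calculated relative to solvent-treated cultures.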
Test [6] is described as follows: NCI Yeast Anticancer Drug Screen. Data for the mlh1 rad18 strain (AID 175). The note with it: S. cerevisiae mlh1 rad18 strain growth inhibition; at 50.0 µM; hits give high values. In outline:
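Vehicle-treated cultures served as the reference for growth inhibition in a yeast strain carrying DNA damage repair alterations exposed to each compound.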

On to `CCOC(CN1CCCCC1)OCC`, for which the growth inhibition in test [1] was -7.85%; in test [2], -7.6%; in test [3], 17.1%; in test [4], 8.7%; in test [5] it was -1.6%; in test [6], 6.65%.
As for `O=C(/C=C(\Cl)c1ccc2c(c1)OCO2)OC/C=C\c1ccc2c(c1)OCO2`, the growth inhibition in test [1] was 30.9%; in test [2], 9.55%; in test [3], 25.1%; in test [4], 20.3%; in test [5], -7.4%; in test [6], 19.2%.
Consider `N#C/C(=C\N1CC(=O)NC1=S)C(N)=O`, for which the growth inhibition is -79.8% in test [1]; -12.6% in test [2]; -30.9% in test [3]; -22.1% in test [4]; -23.2% in test [5]; -69.5% in test [6].
As to `CCCCCCn1c(=O)c(N(C)C)c(C)n(C)c1=O`, the growth inhibition was -36.1% in test [1]; -3.5% in test [2]; -9.05% in test [3]; 46% in test [4]; 17.7% in test [5]; -23.4% in test [6].
As to `Cc1cnc(NCCCCCCNc2ncc(C)c(-c3ccccc3O)n2)nc1-c1ccccc1O`, the growth inhibition in test [1] was 13.1%; in test [2], -4.55%; in test [3], -26.5%; in test [4] it was 4%; in test [5], 0.35%; in test [6], 4.5%.
In the case of `O=S(=O)(O)CCCO`, the growth inhibition in test [1] was 0.4%; in test [2], -44.3%; in test [3] it was -14.7%; in test [4], -1.05%; in test [5], -0.45%; in test [6], -2.4%.
On to `CCOC(=O)C(C)c1nc2cc(F)c(F)cc2[nH]c1=O` (stereo unspecified), for which the growth inhibition in test [1] is -5.45%; in test [2], 26.5%; in test [3] it was 9%; in test [4], 2.6%; in test [5], 4.1%; in test [6], -19.4%.
With `OCCC(CO)Cc1ccc2c(c1)OCO2` (stereo unspecified), the growth inhibition is -26.7% in test [1]; 2.75% in test [2]; 9.3% in test [3]; 10.4% in test [4]; -14.2% in test [5]; -36.3% in test [6].
Consider `COC(=O)C1C2C=CC(C2)N1[C@@H](C)c1ccccc1` (stereo partly specified), for which the growth inhibition in test [1] is 8.55%; in test [2] it was -28.3%; in test [3], -40.1%; in test [4] it was -5.6%; in test [5], -28%; in test [6], -21.4%.
As for `CC1=C(c2ccco2)C(c2ccco2)OC1=O` (stereo unspecified), the growth inhibition was 8.45% in test [1]; 27.2% in test [2]; 15.9% in test [3]; -16.6% in test [4]; 18.3% in test [5]; -7.3% in test [6].
`Cc1ccc(C2(c3ccccc3)c3ccccc3C(=O)N2c2ccccc2)cc1` (stereo unspecified): the growth inhibition is 97% (active) in test [1]; 97.6% (active) in test [2]; 97.7% (active) in test [3]; 95% (active) in test [4]; 97.2% (active) in test [5]; 96.9% (active) in test [6].
`Clc1cc(Cl)cc(Nc2nc3ccccc3nc2-c2cccs2)c1`: the growth inhibition in test [1] was -19.3%; in test [2], -14%; in test [3], 33.2%; in test [4], 3.35%; in test [5], -29.1%; in test [6], -10.2%.
As for `Cc1nc2c(c(=O)[nH]1)S/C(=C(/C#N)c1nc3ccccc3[nH]1)N2c1ccccc1`, the growth inhibition in test [1] was -39.8%; in test [2] it was -29%; in test [3], -42.4%; in test [4], -22%; in test [5], -40.8%; in test [6], -47.9%.
Take `COc1cc(CCCCC(=O)O)cc(Br)c1OC`: the growth inhibition is -17.7% in test [1]; -1.95% in test [2]; 4.9% in test [3]; -33.7% in test [4]; 29.8% in test [5]; -3.85% in test [6].
As for `O=C(Nc1ccc(N=C=S)cc1Cl)c1cc(Cl)cc(Cl)c1O`, the growth inhibition in test [1] is 82.3% (active); in test [2], 56.9%; in test [3], 78.5% (active); in test [4] it was 67.7%; in test [5], 82.5% (active); in test [6] it was 82.5% (active).
As for `CCc1cc(COC(C)=O)on1`, the growth inhibition in test [1] is 5.35%; in test [2], -18.5%; in test [3] it was -8.4%; in test [4], -35.9%; in test [5], -1.9%; in test [6], -2.6%.
Turning to `CC(C)(C)C1CCC2c3c([nH]c4ccccc34)C3C(=O)N(c4ccccc4[N+](=O)[O-])C(=O)C3C2C1` (stereo unspecified), the growth inhibition in test [1] is -16.9%; in test [2] it was -24.1%; in test [3], -18.6%; in test [4], 4.8%; in test [5], -15.3%; in test [6] it was -26.6%.
For `CCOC(=O)C1=NN(c2ccc(C)cc2)C2=CC(C)=NN(C)C(=S)N21`, the growth inhibition was -18.1% in test [1]; -7.3% in test [2]; -21.8% in test [3]; -13.6% in test [4]; 7.1% in test [5]; -49.3% in test [6].
As for `CCCCCCCCCCCC(=O)NC(=S)Nc1ccc(N(C)C(C)=O)cc1`, the growth inhibition in test [1] was 90.5% (active); in test [2], 92.8% (active); in test [3] it was 92.5% (active); in test [4] it was 87.6% (active); in test [5], 90% (active); in test [6] it was 91.9% (active).
`NCC1OC(OC2C(CO)OC(OC3C(O)C(N)CC(N)C3OC3OC(CO)C(O)C(O)C3N)C2O)C(N)C(O)C1O` (stereo unspecified): the growth inhibition in test [1] is 33.8%; in test [2], -18.1%; in test [3], 1.85%; in test [4], 1.4%; in test [5], 27.6%; in test [6], 33.7%.
`O=C1C(=O)C(c2ccccc2)(c2ccccc2)C(=O)N1c1ccccc1`: the growth inhibition was 29.6% in test [1]; 13.2% in test [2]; 0.9% in test [3]; 49.6% in test [4]; 16.4% in test [5]; -6.7% in test [6].
